Compound activity as filed in PubChem.
Compounds with a hit are over-represented: about 3.2% of the library has one in this group of screens.
Pol III holo inh: qHTS Assay for Inhibitors of DNA Polymerase III Holoenzyme System; reconstituted DNA polymerase III holoenzyme replication, biochemical; 71,000 compounds, 0.25% hits; Potency, µM (top dose mostly 57.1 µM), for inactives: top-dose activity change, negative = inhibition; AID 603, 2007; further: potency means the concentration at half of the fitted maximal effect; on the % scale 0 is the no-effect control and ±100 the full control effect
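Reconstituted *E. coli* holoenzyme (0.35 nM Pol III, 1 nM beta, 154 nM SSB, 2 nM primase) was preincubated with compound for 15 min at RT. Synthesis on 1.4 nM ssM13Gori ran 35 min, then was stopped with PicoGreen/EDTA and read as dsDNA fluorescence.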
BRCT inh red: qHTS Assay for Inhibitors of BRCT-Phosphoprotein Interaction (Red Fluorophore) | AID 892, 2007 | Potency, µM (doses to about 76.9 µM), for the others: at the highest dose activity change, negative = inhibition, hits mostly inhibitors | BRCT-phosphopeptide binding, red fluorescence polarization | 75,000 compounds, 0.03% hits; further: on the % scale 0 is the no-effect control and ±100 the full control effect
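Fluorescence polarization: 100 nM His-tagged BRCA1 BRCT with 100 nM TAMRA-labelled phospho-BACH1 decapeptide, phosphate buffer pH 7.3 with 150 mM NaCl, DTT, 0.01% Tween 20; 12 min RT. Binding inhibition seen as FP decrease.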
YjeE inh: qHTS Assay for Inhibitors of YjeE. Potency, µM. AID 605, 2007. purified YjeE enzyme, qHTS inhibition assay. tRNA threonylcarbamoyladenosine biosynthesis protein TsaE (Escherichia coli (strain …. 71,000 compounds, 0.05% hits
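Purified YjeE (10 uM) with BODIPY Texas Red-labeled ADP probe (2 uM); compounds pin-transferred, 15 min at room temperature. Binding inhibition read as decreased fluorescence polarization; ADP titration as control.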
BRCT PPI green: qHTS Assay for Inhibitors of BRCT-Phosphoprotein Interaction (Green Fluorophore). Breast cancer type 1 susceptibility protein (Homo sapiens), P38398. BRCA1 BRCT-phosphopeptide binding, green fluorescence polarization. Potency, µM (top dose mostly 76.9 µM), without a hit: at the top dose activity change, negative = inhibition, hits mostly inhibitors. 75,000 compounds, 0.05% hits. AID 875, 2007;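 further: potency means the concentration at half of the fitted maximal effect; plate controls were peptide without protein for full effect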
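Compounds were incubated for 12 min at room temperature with a complex of 100 nM fluorescein-tagged pBACH1 decapeptide and 250 nM His-tagged BRCT protein. Buffer was phosphate pH 7.3 with EDTA, DTT and Tween 20. Disruption of binding lowers the polarization signal.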
HEK293 cAMP cs: qHTS Assay for Agonists of the Thyroid Stimulating Hormone Receptor: Activators of Intracellular cAMP Concentrations in Parental HEK 293; parental HEK293 CNG cAMP sensor, membrane potential fluorescence; Potency, µM (doses to about 57.1 µM), inactives show top-dose activation, usual class: activators; 73,000 compounds, 2.5% hits; further: potency means the concentration at half of the fitted maximal effect; % of control where 0% means no effect; nearly all actives have a fitted effect of over 55% in size
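Parental HEK 293 cells stably expressing a modified CNG channel (no TSHR) report cAMP rise as membrane depolarization. Membrane potential dye with 100 uM RO 20-1724 was loaded for 60 min at room temperature, then compound added for 30 min; fluorescence read at 590 nm.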
TSHR ag: qHTS Assay for Agonists of the Thyroid Stimulating Hormone Receptor. Thyrotropin receptor (Homo sapiens), P16473. HEK293-CNG-TSHR cells (CNG channel as cAMP sensor), membrane potential dye, cAMP. Potency, µM (doses to about 57.1 µM), without a hit: at the top dose activation, hits mostly activators. 73,000 compounds, 0.48% hits. AID 926, 2007; active means well fitted activation curve with a large enough effect in the main read-out, with a control signal flat, not every such curve was filed as active; inconclusive means small, poorly fitted or top-dose-only effect, or a change in a side signal; inactive means no such curve, though single readings can be large or run the other way; % of control where 0% means no effect;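 further: the control signal comes from parental cells without the receptor; potency means the concentration at half of the fitted maximal effect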
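HEK 293 cells stably expressing TSHR and a cAMP-gated CNG channel; parental CNG-only cells as counterscreen. Cells preloaded 60 min with membrane potential dye plus 100 uM RO 20-1724, then compound 30 min; fluorescence read at 590 nm.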
The depositor's hits bear a star; i = inactive; ? = inconclusive; . = no result given; ! = not active in a repeat; [ ] = dose if it differs, or a comment. Unless noted, the call rests on the fitted dose curve; in most records, active means well fitted curve in the direction sought with a large enough effect; inconclusive means small, poorly fitted or top-dose-only effect, or another doubt; inactive means no such curve, though single readings can be large; an effect the other way counts as inactive or inconclusive.

SMILES	Pol III holo inh	BRCT inh red	YjeE inh	BRCT PPI green	HEK293 cAMP cs	TSHR ag
Oc1cc(Cl)c(Cl)c(Cl)c1	-4%	0%	i	-2%	-3%	21%
N#Cc1ccccc1Cn1cc(C(=O)c2ccco2)c2ccccc21	4%	-3%	i	-1%	16µM*	?
N=Cc1c(O)n(-c2cccc(Cl)c2)c(=O)[nH]c1=O	-6%	0%	i	1%	11%	4%
CCCCn1c(C)c(C(=O)OCC)c2c(CN3CCOCC3)c(O)ccc21	0%	1%	i	-2%	6.3µM*	?
Oc1c(Cl)c(Cl)cc(Cl)c1Cl	0%	1%	i	1%	40µM*	?
O=C1C2CC=CCC2C(=O)N1SC(Cl)(Cl)Cl (centres undefined)	40µM*!	0%	i	1%	-44%	?
Cc1nn(C2CCOC(C)(C)C2)c2c1C(c1ccc3c(c1)OCO3)SCC(=O)N2 (centres undefined)	.	-2%	.	-1%	-9%	-1%
CCNC(=O)C1OC(n2cnc3c(N)ncnc32)C(O)C1O (centres undefined)	.	0%	.	-2%	0.63µM*	?
COc1cc2c(cc1OC)-c1c(OC)c(OC)c(CO)c3c1[C@H](C2)N(C)CC3	-5%	.	i	.	9%	7%
C[C@@H]1[C@H]2C=C[C@@H]1[C@@H](c1c3ccc(=O)c(O)c-3oc3c(O)c(O)ccc13)[C@@H]2C(=O)O	0.13µM*	?	i	?	2%[11.4 µM]	7%[11.4 µM]
Cc1nn(-c2ccccc2)c2c1C(c1ccc3c(c1)OCO3)SCC(=O)N2 (centres undefined)	0%	1%	i	-4%	13%	10µM*
c1ccc(N2CC3(CCNCC3)C2)cc1	-8%	1%	i	-4%	10µM*	?
COC1=CC23CCCN2CCc2cc4c(cc2C3C1O)OCO4 (centres undefined)	.	-4%	.	0%[3.08 µM]	.	.
CC1=CC(=O)c2c(O)cccc2C1=O	.	0%	.	-2%	.	.
CC(C)(C)NCC(O)c1cc(Cl)c(N)c(Cl)c1 (centres undefined)	.	0%	.	-2%[3.08 µM]	.	.
CC(=O)O[C@H]1CC[C@@]2(C)C(=CC[C@@H]3[C@H]2CC[C@]2(C)C(=O)CC[C@H]32)C1	1%[25.6 µM]	0%[34.4 µM]	i	0%[34.4 µM]	4%[25.6 µM]	-10%[25.6 µM]
CCCN[C@@H]1CCc2c(OC)cccc2[C@@H]1C	0%	-1%	i	0%	28%	27%
Oc1cc(Cl)c(Cl)c(Cl)c1Cl	-4%	-1%	i	0%	40µM*	?
CCOC(=O)c1c(C)n(Cc2ccco2)c2ccc(O)cc12	-4%	1%	i	1%	21%	7%
CC(C)Nc1ccc(Nc2ccccc2)cc1	-4%	0%	100µM*	3%	9%	?
c1ccc(/N=C2\N=C(Nc3ccccn3)c3ccccc32)nc1	-3%	-1%	i	-2%	19%	7.9µM*
COc1cc(C=C(C#N)C#N)cc(O)c1O	-10%	-1%	i	5%	-11%	-7%
O=C(Cn1cc(C(=O)c2ccccc2F)c2ccccc21)NCc1ccco1	-1%	-1%	i	-1%	7%	16%
O=C(c1ccco1)N1CCN(Cc2ccccc2C(F)(F)F)CC1	-14%[11.4 µM]	-1%	i	2%	4µM*	?
N[C@@H](Cc1ccc(N(CCCl)CCCl)cc1)C(=O)O	-2%	0%	i	6%	-3%	-6%
SMILES	Pol III holo inh	BRCT inh red	YjeE inh	BRCT PPI green	HEK293 cAMP cs	TSHR ag
CC1CCCC(C2(O)C(=O)Nc3ccccc32)C1=O (centres undefined)	-15%	0%	i	-3%	3%	3%
N#CC(C(=O)C12CC3CC(CC(C3)C1)C2)c1nc2ccccc2[nH]1 (centres undefined)	-8%	1%	i	1%	3.2µM*	?
Oc1cc(Cl)c(Cl)cc1Cl	-7%	0%	i	1%	14%	.
c1cc(N2CCCC3(CCNCC3)C2)ccn1	2%	0%	i	-6%	2.5µM*	?
C=CC(=O)OCC	-8%	0%	i	0%	-24%	-4%
CCOC(=O)c1c(C)n(COCCO)c2ccc(O)cc12	-7%	-4%	i	-1%	-3%	-1%
O=C(O)c1nn(Cc2ccc(Cl)cc2Cl)c2ccccc12	-11%	-3%	i	-2%	40µM*!	?
O=C1CSC2N1CCNC21CCCCC1 (centres undefined)	-3%	-2%	i	0%	-4%	-5%
O=C1c2ccccc2-c2cccc3cccc1c23	.	-1%	.	-1%[3.08 µM]	.	.
C/C=C/CC#N	-7%	0%	i	-2%	-97%	?
CC[C@]1(c2cccc(O)c2)CCCCN(C)C1	7%[25.6 µM]	0%[34.4 µM]	i	-1%[34.4 µM]	1%[25.6 µM]	-1%[25.6 µM]
N#CC(C#N)=NNc1ccc(OC(F)(F)F)cc1	.	-4%	.	-4%	0.63µM*	?
CCCN(CCC)[C@@H]1CCc2c(OC)cccc2[C@@H]1C	4%	1%	i	-2%	32µM*	?
CC(C)(C)c1cc(C=C(C#N)C#N)cc(C(C)(C)C)c1O	-3%	-3%	i	-3%	0.79µM*	?
COc1cc(OC)c(OC)cc1CNCCc1ccc(OC)c(OC)c1	-5%	-1%	i	-2%	4%	-1%
CC(C)c1nccn1Cc1ccc(Cl)cc1Cl	-10%[11.4 µM]	1%[15.4 µM]	i	-1%[15.4 µM]	3.2µM*	?
CCC(=O)O[C@H]1CC[C@H]2[C@@H]3CCC4=CC(=O)CC[C@]4(C)[C@H]3CC[C@]12C	-2%[25.6 µM]	-1%[34.4 µM]	i	-3%[34.4 µM]	16µM*	?
O=C(O)/C=C(\CC(=O)O)C(=O)O	-6%[11.4 µM]	-3%[15.4 µM]	i	0%[15.4 µM]	?	?
CN(c1ccccc1)S(=O)(=O)c1cccc(C(=O)N2CCN(c3ccccn3)CC2)c1	-3%	-1%	i	-3%	16µM*	?
Cc1[nH]nc2c1C1(CCC3(CC1)OCCO3)C(C#N)=C(N)O2	-3%	-2%	i	1%	1%	10µM*
CCC(=O)c1cn(Cc2ccccc2C#N)c2ccccc12	-3%	2%	i	3%	20µM*	?
N#CC(C#N)=NNc1cccc(Cl)c1	.	0%	.	-2%	0.63µM*	?
C#CCN1C(C)=C(C(=O)CCO)[C@@H](c2cccc(-n3oo3)c2)C(C(=O)OC)=C1C	-4%	-3%	i	-2%	?	?
